Measured values taken from PMC7862700, “An all-to-all approach to the identification of sequence-specific readers for epigenetic DNA modifications on cytosine”.

How the values were obtained:
Experiment in all cases: DAPPL (digital affinity profiling via proximity ligation, sequencing); 10 mM Tris-HCl pH 7.5, 50 mM NaCl, 1 mM DTT, 4% glycerol, room temperature, 30 min; GST-TFs on glutathione beads, 16-mer random dsDNA library, 0.1% formaldehyde crosslink after washing; high values mean tight binding
Settings in all cases: protein: recombinant; tags: N-terminal GST; dsDNA, one strand shown
ETV1 = ETV1 (Homo sapiens, UniProt P50549 1-477)
In short: (§1)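 Beads coated with glutathione captured GST-fused human transcription factors that had been expressed in yeast, and the factors were then given DNA barcodes and pooled with a tag-only sample. The pools were incubated with 200 nmole of a random double-stranded 16-mer DNA library in Tris/NaCl/DTT/glycerol buffer for 30 min at room temperature, washed, crosslinked with 0.1% formaldehyde and proximity-ligated with BsaI/T4 ligase at 37 °C for 1 h. PCR amplification and Illumina NextSeq500 sequencing came last. Binding signal is each hexamer's read frequency for a factor divided by its frequency for the tag-only sample.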

ERF = target: T1, ERF (Homo sapiens, UniProt P50548 1-548)
T1 sequence: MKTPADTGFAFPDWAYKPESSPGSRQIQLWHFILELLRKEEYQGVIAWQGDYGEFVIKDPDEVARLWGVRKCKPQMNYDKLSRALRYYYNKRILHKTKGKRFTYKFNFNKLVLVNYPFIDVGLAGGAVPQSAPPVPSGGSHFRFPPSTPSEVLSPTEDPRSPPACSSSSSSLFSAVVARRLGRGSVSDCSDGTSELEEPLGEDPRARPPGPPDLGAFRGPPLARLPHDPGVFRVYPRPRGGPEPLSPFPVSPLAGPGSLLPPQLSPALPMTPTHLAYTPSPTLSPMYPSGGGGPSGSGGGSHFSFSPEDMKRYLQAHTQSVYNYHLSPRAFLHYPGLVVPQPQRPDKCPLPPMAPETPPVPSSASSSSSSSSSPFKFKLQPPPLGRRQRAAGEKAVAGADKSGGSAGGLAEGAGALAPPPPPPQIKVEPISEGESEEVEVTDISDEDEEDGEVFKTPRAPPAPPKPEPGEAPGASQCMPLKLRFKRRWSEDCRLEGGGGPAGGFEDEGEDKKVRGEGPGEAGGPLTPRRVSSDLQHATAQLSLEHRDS
In short: as §1

ETV3L = target: T2, ETV3L (Homo sapiens, UniProt Q6ZN32 1-361)
T2 sequence: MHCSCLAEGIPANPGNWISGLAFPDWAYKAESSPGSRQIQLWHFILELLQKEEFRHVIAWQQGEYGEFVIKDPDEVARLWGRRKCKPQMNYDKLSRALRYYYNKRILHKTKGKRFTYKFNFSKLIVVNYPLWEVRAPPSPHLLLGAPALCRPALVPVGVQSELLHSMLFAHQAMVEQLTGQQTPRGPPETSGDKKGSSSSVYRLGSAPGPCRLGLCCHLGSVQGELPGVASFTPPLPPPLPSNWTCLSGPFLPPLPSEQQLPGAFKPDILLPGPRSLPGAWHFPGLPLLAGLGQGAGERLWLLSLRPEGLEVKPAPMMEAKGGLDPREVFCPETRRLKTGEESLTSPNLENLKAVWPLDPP
In short: as §1

ETS2 = target: T3, ETS2 (Homo sapiens, UniProt P15036 1-469)
T3 sequence: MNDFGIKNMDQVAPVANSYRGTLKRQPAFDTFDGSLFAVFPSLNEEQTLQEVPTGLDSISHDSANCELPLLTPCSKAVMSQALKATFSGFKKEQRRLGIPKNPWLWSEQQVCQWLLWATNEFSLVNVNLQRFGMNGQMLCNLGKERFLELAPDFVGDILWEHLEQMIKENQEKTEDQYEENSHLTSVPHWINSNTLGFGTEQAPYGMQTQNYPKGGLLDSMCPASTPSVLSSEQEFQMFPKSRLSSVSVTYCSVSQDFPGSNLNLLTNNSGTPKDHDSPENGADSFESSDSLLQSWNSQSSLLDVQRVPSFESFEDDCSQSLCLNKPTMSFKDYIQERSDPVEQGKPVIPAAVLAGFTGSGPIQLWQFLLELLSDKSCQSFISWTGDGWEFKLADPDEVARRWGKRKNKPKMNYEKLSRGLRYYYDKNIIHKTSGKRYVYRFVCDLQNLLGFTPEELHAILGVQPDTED
In short: as §1

SPDEF = target: T4, SPDEF (Homo sapiens, UniProt O95238 1-335)
T4 sequence: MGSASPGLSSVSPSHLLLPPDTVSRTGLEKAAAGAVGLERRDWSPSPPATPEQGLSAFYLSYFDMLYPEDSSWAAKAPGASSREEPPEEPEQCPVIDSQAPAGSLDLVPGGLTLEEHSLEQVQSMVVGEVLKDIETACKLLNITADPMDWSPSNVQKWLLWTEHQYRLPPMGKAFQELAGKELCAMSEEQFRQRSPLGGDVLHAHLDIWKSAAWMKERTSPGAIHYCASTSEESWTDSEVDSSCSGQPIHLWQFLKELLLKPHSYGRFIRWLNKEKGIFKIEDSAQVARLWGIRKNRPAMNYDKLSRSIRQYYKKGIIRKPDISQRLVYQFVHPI
In short: as §1

ETV7 = target: T5, ETV7 (Homo sapiens, UniProt Q9Y603 1-341)
T5 sequence: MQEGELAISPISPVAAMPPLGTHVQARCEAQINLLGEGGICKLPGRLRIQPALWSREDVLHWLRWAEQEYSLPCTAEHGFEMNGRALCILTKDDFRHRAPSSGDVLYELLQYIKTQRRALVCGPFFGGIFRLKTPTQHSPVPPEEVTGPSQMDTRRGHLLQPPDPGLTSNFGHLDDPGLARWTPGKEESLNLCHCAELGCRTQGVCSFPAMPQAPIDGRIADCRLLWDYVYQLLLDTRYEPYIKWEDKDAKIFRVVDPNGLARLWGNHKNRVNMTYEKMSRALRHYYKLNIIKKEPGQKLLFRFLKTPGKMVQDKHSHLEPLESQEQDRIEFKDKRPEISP
In short: as §1

ELF5 = target: T6, ELF5 (Homo sapiens, UniProt Q9UKW6-2 1-255)
T6 sequence: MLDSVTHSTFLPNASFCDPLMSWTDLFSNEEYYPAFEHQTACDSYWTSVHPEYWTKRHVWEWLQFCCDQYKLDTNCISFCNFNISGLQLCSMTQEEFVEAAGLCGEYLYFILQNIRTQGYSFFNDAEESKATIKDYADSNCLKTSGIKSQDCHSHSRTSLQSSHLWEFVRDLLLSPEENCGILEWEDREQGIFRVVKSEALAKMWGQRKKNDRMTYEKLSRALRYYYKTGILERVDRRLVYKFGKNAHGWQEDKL
In short: as §1

ETV3 = target: T7, ETV3 (Homo sapiens, UniProt P41162-2 1-143)
T7 sequence: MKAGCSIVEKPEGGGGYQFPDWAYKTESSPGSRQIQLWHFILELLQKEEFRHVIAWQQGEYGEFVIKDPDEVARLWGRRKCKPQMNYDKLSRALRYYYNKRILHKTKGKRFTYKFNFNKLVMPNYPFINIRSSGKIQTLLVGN
In short: as §1

ETV6 = ETV6 (Homo sapiens, UniProt P41212 1-452)
In short: as §1

ETV6, sequence (P41212 whole entry): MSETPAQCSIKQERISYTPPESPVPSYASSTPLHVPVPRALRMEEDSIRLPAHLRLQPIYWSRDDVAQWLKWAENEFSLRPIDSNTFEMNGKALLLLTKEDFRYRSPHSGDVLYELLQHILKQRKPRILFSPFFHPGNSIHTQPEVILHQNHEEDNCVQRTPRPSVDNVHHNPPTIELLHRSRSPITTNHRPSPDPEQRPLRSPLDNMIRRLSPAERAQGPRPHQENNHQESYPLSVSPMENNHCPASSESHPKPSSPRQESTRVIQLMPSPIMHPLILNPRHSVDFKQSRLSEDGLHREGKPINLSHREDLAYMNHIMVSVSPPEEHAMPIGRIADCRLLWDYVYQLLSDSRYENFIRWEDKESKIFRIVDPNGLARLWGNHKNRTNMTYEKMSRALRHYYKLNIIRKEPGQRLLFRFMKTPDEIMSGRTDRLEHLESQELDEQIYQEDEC
ETV1, sequence (P50549 whole entry, the tested form may be a part): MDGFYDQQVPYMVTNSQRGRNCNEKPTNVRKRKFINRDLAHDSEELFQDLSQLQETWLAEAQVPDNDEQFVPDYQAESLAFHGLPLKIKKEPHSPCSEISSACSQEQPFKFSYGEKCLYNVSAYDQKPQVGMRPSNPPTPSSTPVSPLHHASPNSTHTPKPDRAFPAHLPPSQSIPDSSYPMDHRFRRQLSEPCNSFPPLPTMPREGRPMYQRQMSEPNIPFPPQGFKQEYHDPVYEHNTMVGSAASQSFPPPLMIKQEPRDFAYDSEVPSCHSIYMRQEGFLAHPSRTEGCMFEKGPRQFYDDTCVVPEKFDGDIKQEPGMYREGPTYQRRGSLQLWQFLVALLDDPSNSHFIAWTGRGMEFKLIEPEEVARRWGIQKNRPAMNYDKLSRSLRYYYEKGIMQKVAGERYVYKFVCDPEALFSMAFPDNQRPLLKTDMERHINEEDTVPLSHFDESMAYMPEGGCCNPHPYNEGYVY

**Q.** For TAGCAA, which binding signal (ETV1) is on record?
**A.** 1.23 fold enrichment (6-mer frequency, TF over GST control)

**Q.** What about the binding signal (ERF) of the same sequence?
**A.** 1.28 fold enrichment (6-mer frequency, TF over GST control)

**Q.** What about the binding signal (ETV3L) of the same sequence?
**A.** 1.22 fold enrichment (6-mer frequency, TF over GST control)

**Q.** What about the binding signal (ETS2) of the same sequence?
**A.** 1.26 fold enrichment (6-mer frequency, TF over GST control)

**Q.** And the binding signal (SPDEF)?
**A.** 1.23 fold enrichment (6-mer frequency, TF over GST control)

**Q.** What about the binding signal (ETV7) of the same sequence?
**A.** 1.25 fold enrichment (6-mer frequency, TF over GST control)

**Q.** And the binding signal (ELF5)?
**A.** 1.23 fold enrichment (6-mer frequency, TF over GST control)

**Q.** And the binding signal (ETV3)?
**A.** 1.34 fold enrichment (6-mer frequency, TF over GST control)

**Q.** What about the binding signal (ETV6) of the same sequence?
**A.** 1.29 fold enrichment (6-mer frequency, TF over GST control)
